Most compounds without a hit are left out; they make up all but 3.5% or so of the library.
Sm TGR block = qHTS Assay for the Inhibitors of Schistosoma Mansoni Peroxiredoxins | purified TGR, DTNB reduction, TNB absorbance 405 nm | Potency, µM (top dose mostly 114 µM), actives largely listed as inhibitors | actives 3% (n = 360,000) | AID 485364, 2010; further: nearly all actives have a fitted effect of over 60% in size
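TGR 20 nM + NADPH 100 uM (dispensed conc.), cpd preinc 15 min RT; start with NADPH (500 uM addition) then DTNB (15 mM addition). Kinetic TNB absorbance, 405 nm filter. Four-parameter Hill fit across titration.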
Tb PYK inh = qHTS of Trypanosoma Brucei Inhibitors; Potency, µM (highest dose often 76.8 µM), actives largely listed as inhibitors; actives 0.12% (n = 410,000); TbPYK enzyme, Kinase-Glo Plus ATP luminescence, 45 min; pyruvate kinase (Trypanosoma brucei), Q57TT1; further: nearly all actives have a fitted effect of over 50% in size
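TbPYK + substrate in 50 mM TEA pH 7.2, 100 mM KCl, 10 mM MgCl2, 0.05% BSA, 0.01% Tween-20; cpd pinned; ADP 130 uM final; 45 min RT; Kinase-Glo Plus 10 min; luminescence endpoint.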
LmPK inh = qHTS Assay for Inhibitors of Leishmania Mexicana Pyruvate Kinase (LmPK). Q27686. purified LmPK, Kinase-Glo ATP luminescence, 1 h. Potency, µM (top dose mostly 57.5 µM), hits mostly inhibitors. actives 0.37% (n = 290,000). AID 1721, 2009
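Purified LmPK (0.1 nM) with 0.5 mM PEP and 0.1 mM ADP in imidazole buffer pH 7.2 with MgCl2/KCl, 1 h at room temperature. ATP formed was read by luciferase luminescence and normalized to no-enzyme and uninhibited controls.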
NS1 function inh = qHTS Assay for Inhibitors of Influenza NS1 Protein Function | Potency, µM (doses to about 46.1 µM) | actives 0.4% (n = 270,000) | AID 2326, 2010; calls by dose curve; further: actives are rising curves; nearly all actives have a fitted effect of over 50% in size
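S. cerevisiae expressing influenza A NS1, grown in glucose, washed, then diluted 1:100 into pH 6.0 -URA galactose medium with 23 nl compound. Growth recovery read as OD600; NS1-free strain serves as control.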
RE007 growth inh = qHTS Assay for Inhibitors of the HIV-1 protein Vpr; S. pombe RE007 Vpr strain, BacTiter-Glo ATP luminescence, 24 h; Potency, µM (highest dose often 92.2 µM), most hits filed as inhibitors; actives 0.21% (n = 360,000); active means well fitted falling curve with a large enough effect; inconclusive means small, poorly fitted or top-dose-only effect; inactive means no such curve, though single readings can be large or run the other way; further: nearly all actives have a fitted effect of over 50% in size
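Fission yeast strain RE007, carrying one chromosomally integrated HIV-1 vpr copy, was seeded at OD 0.01 in PMG+AL medium with 23 nL pinned compound. After 24 h at 30 °C and 99% humidity, viability was read by BacTiter-Glo luminescence.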
Giardia FBPA inh-1 = qHTS Assay for Inhibitors of Fructose-1,6-bisphosphate Aldolase from Giardia Lamblia; A8B2U2; purified Giardia FBPA; Potency, µM (doses to about 59.6 µM), actives largely listed as inhibitors; actives 0.71% (n = 290,000); further: nearly all actives have a fitted effect of over 55% in size
Target sequence (A8B2U2 whole entry, looked up): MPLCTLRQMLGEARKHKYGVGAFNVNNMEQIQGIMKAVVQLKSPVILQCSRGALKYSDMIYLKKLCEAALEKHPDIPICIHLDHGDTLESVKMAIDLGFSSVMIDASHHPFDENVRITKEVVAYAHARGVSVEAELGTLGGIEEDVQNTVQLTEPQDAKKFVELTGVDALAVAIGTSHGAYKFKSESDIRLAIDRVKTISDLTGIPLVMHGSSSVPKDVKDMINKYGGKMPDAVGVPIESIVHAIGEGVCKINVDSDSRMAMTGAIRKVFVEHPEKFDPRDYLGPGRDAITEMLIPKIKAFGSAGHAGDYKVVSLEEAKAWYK
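Giardia FBPA (40 nM reagent) was preincubated 10 min at RT with compound (up to 57.5 uM final), then substrate plus GAPDH/TPI/NAD/arsenate coupling system with diaphorase/resazurin was added; resorufin fluorescence (525/598 nm) was read after 20 min.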
Giardia growth = qHTS Assay for Inhibitors of Fructose-1,6-bisphosphate Aldolase from Giardia Lamblia: Giardia lamblia growth inhibition | actives 5% (n = 1,500) | Giardia lamblia trophozoite growth inhibition | AID 2785, 2010 | Potency, µM (titrated, usually from 57.5 µM), actives largely listed as inhibitors | shares compounds with Giardia FBPA inh-1;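 further: trophozoites exposed to compound for 48 h at 37 °C; nearly all actives have a fitted effect of over 70% in size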
Mammalian tox = qHTS Assay for Inhibitors of Fructose-1,6-bisphosphate Aldolase from Giardia Lamblia: Mammalian cellular toxicity; actives 4% (n = 1,500); mammalian cell viability counter-screen, qHTS; shares compounds with Giardia FBPA inh-1; AID 2786, 2010; Potency, µM (highest dose often 57.5 µM), hits mostly inhibitors;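 further: Chinese hamster ovary cells used as mammalian cytotoxicity surrogate; viability measured as cellular ATP by luminescence; compound exposure lasted 48 h before reading; nearly all actives have a fitted effect of over 60% in size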
Giardia FBPA inh-2 = qHTS Assay for Inhibitors of Fructose-1,6-bisphosphate Aldolase from Giardia Lamblia: Primary screen confirmation. shares compounds with Giardia FBPA inh-1. actives 5% (n = 1,500). Potency, µM (series often up to 57.5 µM), usual class: inhibitors. purified Giardia aldolase enzyme activity, qHTS; further: nearly all actives have a fitted effect of over 45% in size
Rabbit aldolase = qHTS Assay for Inhibitors of Fructose-1,6-bisphosphate Aldolase from Giardia Lamblia: Rabbit FBPA Selectivity; actives 4% (n = 1,500); Rabbit muscle FBPA enzyme inhibition, selectivity counter-screen; Potency, µM (series often up to 57.5 µM), usual class: inhibitors; shares compounds with Giardia FBPA inh-1; further: nearly all actives have a fitted effect of over 60% in size
Target sequence (P00883 whole entry, looked up): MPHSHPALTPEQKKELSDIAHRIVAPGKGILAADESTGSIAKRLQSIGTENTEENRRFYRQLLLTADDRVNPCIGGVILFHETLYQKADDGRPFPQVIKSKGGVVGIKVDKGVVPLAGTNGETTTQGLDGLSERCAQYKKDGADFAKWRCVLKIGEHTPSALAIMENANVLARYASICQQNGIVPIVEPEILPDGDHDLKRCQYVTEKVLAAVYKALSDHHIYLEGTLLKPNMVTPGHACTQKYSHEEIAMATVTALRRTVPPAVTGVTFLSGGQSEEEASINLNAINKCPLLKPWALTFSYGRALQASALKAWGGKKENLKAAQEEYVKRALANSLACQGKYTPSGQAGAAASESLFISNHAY
GAPDH coupling = qHTS Assay for Inhibitors of Fructose-1,6-bisphosphate Aldolase from Giardia Lamblia: Coupling assay counterscreen confirmation; shares compounds with Giardia FBPA inh-1; GAPDH coupling enzyme counterscreen, biochemical, qHTS; Potency, µM (top dose mostly 57.5 µM), usual class: inhibitors; actives 6% (n = 1,500); further: nearly all actives have a fitted effect of over 55% in size
A number is an active result; n = inactive; u = inconclusive; x = no result shown; [ ] = dose if it differs, or a comment. Unless noted, the call rests on the fitted dose curve; in most records, active means well fitted curve in the direction sought with a large enough effect; inconclusive means small, poorly fitted or top-dose-only effect, or another doubt; inactive means no such curve, though single readings can be large; an effect the other way counts as inactive or inconclusive.

SMILES	Sm TGR block	Tb PYK inh	LmPK inh	NS1 function inh	RE007 growth inh	Giardia FBPA inh-1	Giardia growth	Mammalian tox	Giardia FBPA inh-2	Rabbit aldolase	GAPDH coupling
COC(=O)Oc1nsnc1N1CCOCC1	n	n	n	n	n	14µM	n	n	n	u	u
CCc1cccc(NC(=O)CN2C(=O)COc3ccc(S(=O)(=O)Nc4ccccc4)cc32)c1	n	n	x	x	x	x	x	x	x	x	x
Cn1c(=O)cc(C(=O)N/N=C/c2ccc(F)cc2)[nH]c1=O	n	n	n	n	n	16µM	n	n	n	n	n
Cc1ccc2c(c1)c1ncnc(N3CCOCC3)c1n2C	n	n	n	n	n	n	x	x	x	x	x
CCOC(=O)[C@H](CCc1ccccc1)NC(C)C(=O)N1CC2(CC1C(=O)O)SCCS2 (stereo partly drawn)	x	n	x	x	x	x	x	x	x	x	x
CCC(=O)Nc1sc2c(c1C(=O)OC)CCN(Cc1ccccc1)C2	n	n	n	n	n	13µM	n	n	n	n	n
CC(NC(=O)CSc1nc(-c2cccc(Cl)c2)nc2cc(=O)[nH]n12)c1nc2ccccc2n1C (stereo not drawn)	n	n	x	x	x	x	x	x	x	x	x
CSc1nccn1C(=O)c1ccccc1[N+](=O)[O-]	u	n	n	n	n	28µM	n[10.4 µM]	n	n	n	n
Cc1cccc(NC(=O)c2cc3c(=O)n(Cc4cccnc4)ccc3nc2C)c1	n	n	x	x	x	x	x	x	x	x	x
COc1cccc(OC)c1C(=O)Nc1sc2c(c1C(N)=O)CCN(Cc1ccccc1)C2	n	n	n	n	n	13µM	n	n	n	n	n
O=C(COc1cccnc1[N+](=O)[O-])N1CCN(C(=O)c2ccco2)CC1	n	n	n	n	n	18µM	n[10.4 µM]	n	n	n	n
CN(C1CCCC1)C1CCN(C(=O)CNC(=O)/C=C/c2ccccc2)CC1	n	n	n	n	n	n	x	x	x	x	x
COc1ccc(S(=O)(=O)Nc2ccc3c(c2)OCO3)cc1	n	n	n	n	n	n	x	x	x	x	x
O=C(NCc1ccco1)c1ccc(C(=O)NCc2ccco2)cc1	x	n	x	x	n	x	x	x	x	x	x
CCOc1ccc(C(=O)NCCn2cc(SCC(=O)Nc3ccccc3)c3ccccc32)cc1	n	n	x	x	x	x	x	x	x	x	x
O=C(COc1ccccc1O)N1CCN(C(=O)c2ccco2)CC1	n	n	n	n	n	n	x	x	x	x	x
Cc1ccc(-n2c3nc(=O)[nH]c(=O)c-3cc3c(C)nn(-c4ccccc4)c32)cc1Cl	n	n	x	x	x	x	x	x	x	x	x
Cc1ccc(N=Cc2cccc(O)c2O)c(C)c1	n	x	n	n	x	u	x	x	x	x	x
COc1ccccc1CNC(=O)c1cc2c(=O)oc3ccc(C)cc3c2s1	n	n	x	x	x	x	x	x	x	x	x
c1ccc(CCN(Cc2ccccc2)C2CCN(C3CCCC3)CC2)cc1	n	n	u	x	n	20µM	45µM	n	n	n	n
O=C(O)C1CCc2sc3[nH]c(=S)n(-c4ccccc4)c(=O)c3c21 (stereo not drawn)	n	u	n	n	n	20µM	n[10.4 µM]	n	n	n	n
COC(=O)/C=C1\S/C(=N\N=C\CC(=O)OC)NC1=O	n	n	n	n	n	16µM	n	n	n	n	n
CCC(C)[C@H](NC(=O)[C@@H]1Cc2ccccc2CN1)C(=O)NCc1ccc(OC)cc1 (stereo partly drawn)	n	n	n	n	n	14µM	n	n	n	n	n
CCN1CCc2c(sc(NC(=O)C3CCCCC3)c2C(=O)OC)C1	n	n	n	n	n	18µM	n	n	n	n	n
CN(C(=O)Nc1ccccc1)C1CCS(=O)(=O)C1 (stereo not drawn)	n	n	n	n	n	n	x	x	x	x	x
SMILES	Sm TGR block	Tb PYK inh	LmPK inh	NS1 function inh	RE007 growth inh	Giardia FBPA inh-1	Giardia growth	Mammalian tox	Giardia FBPA inh-2	Rabbit aldolase	GAPDH coupling
CCOC(=O)CCc1c(C)nc(-n2[nH]c(C)c(CCO)c2=O)[nH]c1=O	16µM	n	n	x	n	14µM	n[10.4 µM]	n	n	n	n
CSc1sc(C(=O)O)c2c1C(=O)CC(C)(C)C2	x	n	x	x	x	x	x	x	x	x	x
Cc1ccccc1N=Cc1cccc(O)c1O	5µM	n	n	n	x	5.6µM	20µM	n	11µM	32µM	32µM
O=C(c1ccc2c(c1)N(Cc1ccccc1F)C(=O)c1ccccc1S2=O)N1CCC(Cc2ccccc2)CC1 (stereo not drawn)	n	n	x	x	x	x	x	x	x	x	x
COc1ccc(N(Cc2cccs2)C(=O)COc2cccc(C)c2C)cc1	n	n	x	x	x	x	x	x	x	x	x
CN1CCc2c(sc(NC(=O)c3cc(Cl)sc3Cl)c2C(N)=O)C1	n	n	n	n	n	32µM	n	u	n	n	n
CC(=O)c1ccc(NC(=O)c2cnc(N3CCCC3)nc2C)cc1	n	n	x	x	x	x	x	x	x	x	x
Cc1ccc(-c2noc(-c3ccc(NCc4cccnc4)c([N+](=O)[O-])c3)n2)cc1	n	n	x	x	x	x	x	x	x	x	x
CC(C)N1CCc2c(sc(NC(=O)Cc3ccccc3)c2C(N)=O)C1	n	n	n	n	n	13µM	u	n	n	n	n
O=C(Nc1n[nH]c(=S)s1)c1ccco1	n	u	n	n	n	7.1µM	n	n	40µM	n	n
COc1cc(-c2nc(S(=O)(=O)c3ccc(C)cc3)c(N3CCOCC3)o2)cc(OC)c1OC	u	n	n	n	n	35µM	u	n	n	n	n
Cc1nc(N)sc1-c1csc(Nc2cccc(C(=O)O)c2)n1	u	n	n	n	n	18µM	n	n	u	32µM	32µM
O=C(O)c1[nH]c(=O)[nH]c(=O)c1F	n	n	n	n	n	20µM	n	n	n	n	n
